Activity calls are given as the source filed them. How the source made its calls: active means hit-call score of the fitted dose curve at least 0.9, where 1 is the maximum; inactive means score below 0.9.
Assays:
[1] = read-out: TIMP metallopeptidase inhibitor 2 (TIMP2), TIMP2 (gene 7077); assay: BSK_KF3CT_TIMP2: BioMAP Diversity Plus: KF3CT Assay for TIMP metallopeptidase inhibitor 2 (TIMP2) Biomarker Activity (AID 2283071); settings: primary human keratinocytes with fibroblasts; actives raise or lower the signal
Method in brief: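 Co-culture of human primary keratinocytes and foreskin fibroblasts, measured 24 h after chemical dosing. TIMP-2 quantified by ELISA and fitted in both directions relative to DMSO. Cytotoxicity checked in parallel cultures by SRB total-protein staining.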

[2] = read-out: Transforming growth factor beta 1 (TGFb1), TGFB1 (gene 7040); assay: BSK_KF3CT_TGFb1: BioMAP Diversity Plus: KF3CT Assay for Transforming growth factor beta 1 (TGFb1) Biomarker Activity (AID 2283072); settings: primary human keratinocytes with fibroblasts; actives raise or lower the signal
Method in brief: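 Human keratinocyte/foreskin fibroblast co-culture; TGF-b1 measured by ELISA 24 h after dosing, fitted bidirectionally versus DMSO. Cytotoxicity checked in parallel cultures by total protein (SRB staining, 560 nm).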

[3] = read-out: C-C motif chemokine 2 (Homo sapiens) (UniProt P13500); assay: BSK_KF3CT_MCP1: BioMAP Diversity Plus: KF3CT Assay for Monocyte Chemoattractant Protein 1 (MCP1/CCL2) Biomarker Activity (AID 2283073); settings: primary human keratinocytes with fibroblasts; actives raise or lower the signal
Method in brief: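 ELISA readout of MCP-1 after 24 h chemical dosing of a human skin primary co-culture of keratinocytes and foreskin fibroblasts. Activity was fitted in both directions against DMSO.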

[4] = read-out: Matrix Metallopeptidase 9 (MMP9), MMP9 (gene 4318); assay: BSK_KF3CT_MMP9: BioMAP Diversity Plus: KF3CT Assay for Matrix Metallopeptidase 9 (MMP9) Biomarker Activity (AID 2283074); settings: primary human keratinocytes with fibroblasts; actives raise or lower the signal;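 on AC50: MMP9 protein level quantified by ELISA in the co-culture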
Method in brief: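 Human keratinocyte and foreskin fibroblast co-culture exposed to chemicals for 24 h; MMP9 biomarker measured by ELISA, bidirectional fitting relative to DMSO; cytotoxicity tracked by SRB total protein staining in parallel cultures.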

[5] = read-out: urokinase plasminogen activator (uPA), PLAU (gene 5328); assay: BSK_KF3CT_uPA: BioMAP Diversity Plus: KF3CT Assay for urokinase plasminogen activator (uPA) Biomarker Activity (AID 2283075); settings: primary human keratinocytes with fibroblasts; actives raise or lower the signal
Method in brief: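 Primary human keratinocyte/foreskin fibroblast co-culture exposed to chemical; uPA measured by ELISA at 24 h. Bidirectional fit versus DMSO, with parallel SRB total-protein staining for cytotoxicity.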

CD40, CD40 (gene 958) [6] = assay: BSK_LPS_CD40: BioMAP Diversity Plus: LPS Assay for CD40 Biomarker Activity (AID 2283076); settings: primary human HUVEC with PBMC; actives raise or lower the signal
Method in brief: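 Cells were dosed, incubated 24 h, then assayed for CD40 by ELISA. Gain or loss of signal was analysed relative to DMSO controls. The culture paired human umbilical vein endothelium with peripheral blood mononuclear cells.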

[7] = read-out: E-selectin (Homo sapiens) (UniProt P16581); assay: BSK_LPS_Eselectin: BioMAP Diversity Plus: LPS Assay for Eselectin Biomarker Activity (AID 2283077); settings: primary human HUVEC with PBMC; actives raise or lower the signal
Method in brief: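 Primary human vascular co-culture (endothelium plus PBMC) was dosed with chemical, then E-selectin quantified by ELISA at 24 h. Endpoint values derive from bidirectional curve fitting relative to DMSO.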

[8] = read-out: Interleukin-8 (IL8), CXCL8 (gene 3576); assay: BSK_LPS_IL8: BioMAP Diversity Plus: LPS Assay for Interleukin-8 (IL8) Biomarker Activity (AID 2283078); settings: primary human HUVEC with PBMC; actives raise or lower the signal
Method in brief: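 Readout is IL-8 by ELISA, taken 24 h after compounds were added to LPS-stimulated endothelial/PBMC co-cultures. Both increases and decreases relative to DMSO control were scored through bidirectional fitting.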

[9] = BSK_LPS_SRB: Viability Assessment in the BioMAP Diversity Plus: LPS Assay (AID 2283079); settings: primary human HUVEC with PBMC;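 further: total protein by sulforhodamine B absorbance as a cytotoxicity measure; measured one day after compound addition; fitted in both directions against DMSO so loss or gain of signal counts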
Method in brief: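 Readout is SRB absorbance at 560 nm (0.1% stain, TCA-fixed parallel cultures) as a total-protein cytotoxicity measure. Cells: primary human umbilical vein endothelium plus peripheral blood mononuclear cells, 24 h after chemical exposure; DMSO served as baseline.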

[10] = read-out: Interleukin-1 alpha (IL1a), IL1A (gene 3552); assay: BSK_LPS_IL1a: BioMAP Diversity Plus: LPS Assay for Interleukin-1 alpha (IL1a) Biomarker Activity (AID 2283080); settings: primary human HUVEC with PBMC; actives raise or lower the signal
Method in brief: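 ELISA read-out of IL-1 alpha from a human primary vascular co-culture (endothelium plus PBMC) under LPS, sampled 24 hours post-dosing. Activity was fitted in both directions relative to DMSO controls.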

[11] = read-out: Monocyte Chemoattractant Protein-1 (MCP1), CCL2 (gene 6347); assay: BSK_LPS_MCP1: BioMAP Diversity Plus: LPS Assay for Monocyte Chemoattractant Protein-1 (MCP1) Biomarker Activity (AID 2283081); settings: primary human HUVEC with PBMC; actives raise or lower the signal;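 on AC50: secreted MCP-1 protein quantified by ELISA in culture supernatant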
Method in brief: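 Human endothelial–PBMC co-cultures were dosed with chemical, then LPS-driven MCP-1 levels were quantified by ELISA at 24 h. Activity in either direction was fitted versus DMSO negative control.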

[12] = BSK_LPS_PGE2: BioMAP Diversity Plus: LPS Assay for Prostaglandin E2 (PGE2) Biomarker Activity (AID 2283082); settings: primary human HUVEC with PBMC; actives raise or lower the signal;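 on AC50: secreted prostaglandin E2 measured by ELISA in LPS-stimulated co-culture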
Method in brief: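 HUVEC plus human PBMC co-culture stimulated with LPS; secreted PGE2 quantified by ELISA 24 h after chemical dosing. Activity fitted bidirectionally against DMSO baseline; parallel SRB staining (0.1% SRB after 10% TCA fixation, 560 nm) flags overt cytotoxicity.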

[13] = read-out: Tissue Factor, F3 (gene 2152); assay: BSK_LPS_TissueFactor: BioMAP Diversity Plus: LPS Assay for Tissue Factor Biomarker Activity (AID 2283084); settings: primary human HUVEC with PBMC; actives raise or lower the signal
Method in brief: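 ELISA signal for cell-surface Tissue Factor (CD142) was read 24 h after compound dosing of an LPS-stimulated human endothelial–PBMC primary co-culture. Gain or loss of signal was scored relative to DMSO.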

[14] = read-out: Tumor necrosis factor (Homo sapiens) (UniProt P01375); assay: BSK_LPS_TNFa: BioMAP Diversity Plus: LPS Assay for Tumour Necrosis Factor alpha (TNFa) Biomarker Activity (AID 2283085); settings: primary human HUVEC with PBMC; actives raise or lower the signal
Method in brief: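 Human umbilical vein endothelial cells co-cultured with PBMC and stimulated with LPS. TNFa was measured by ELISA 24 h after chemical dosing, fitted bidirectionally relative to DMSO.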

[15] = read-out: Vascular cell adhesion molecule 1 (VCAM1), VCAM1 (gene 7412); assay: BSK_LPS_VCAM1: BioMAP Diversity Plus: LPS Assay for Vascular cell adhesion molecule 1 (VCAM1) Biomarker Activity (AID 2283086); settings: primary human HUVEC with PBMC; actives raise or lower the signal
Method in brief: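 Human umbilical vein endothelial cells co-cultured with PBMC and stimulated with LPS; VCAM-1 measured by ELISA 24 h after dosing. Bidirectional curve fitting against DMSO baseline; cytotoxicity tracked in parallel by SRB total-protein staining.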

CD38, CD38 (gene 952) = assay: BSK_SAg_CD38: BioMAP Diversity Plus: SAg Assay for CD38 Biomarker Activity (AID 2283087); settings: primary human HUVEC with PBMC; actives raise or lower the signal
Method in brief: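 Human HUVEC plus PBMC co-culture stimulated with superantigen; CD38 measured by ELISA 24 h after chemical dosing. Fluorescence read-out, bidirectional fit against DMSO; cytotoxicity tracked in parallel by SRB and Alamar Blue.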

CD40, CD40 (gene 958) [16] = assay: BSK_SAg_CD40: BioMAP Diversity Plus: SAg Assay for CD40 Biomarker Activity (AID 2283088); settings: primary human HUVEC with PBMC; actives raise or lower the signal
Method in brief: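 Compounds were dosed onto a human primary endothelial–PBMC co-culture, and after 24 h CD40 was quantified by ELISA using a fluorescence signal. Activity in either direction was fitted relative to DMSO.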

CD69, CD69 (gene 969) = assay: BSK_SAg_CD69: BioMAP Diversity Plus: SAg Assay for CD69 Biomarker Activity (AID 2283089); settings: primary human HUVEC with PBMC; actives raise or lower the signal;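 on AC50: cell surface CD69 protein quantified by ELISA with fluorescence detection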
Method in brief: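 ELISA, fluorescence read-out: CD69 on human umbilical vein endothelial cell + PBMC co-culture, 24 h post-dosing. Gain or loss of signal fitted bidirectionally against DMSO baseline.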

[17] = read-out: Monocyte Chemoattractant Protein-1 (MCP1), CCL2 (gene 6347); assay: BSK_SAg_MCP1: BioMAP Diversity Plus: SAg Assay for Monocyte Chemoattractant Protein-1 (MCP1) Biomarker Activity (AID 2283090); settings: primary human HUVEC with PBMC; actives raise or lower the signal
Method in brief: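 MCP-1 levels in the endothelial–PBMC SAg co-culture were quantified by ELISA at 24 h post-dosing; both increases and decreases versus DMSO scored. Cytotoxicity monitored by SRB total protein in parallel cultures.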

[18] = read-out: Macrophage colony-stimulating factor (MCSF), CSF1 (gene 1435); assay: BSK_LPS_MCSF: BioMAP Diversity Plus: LPS Assay for Macrophage colony-stimulating factor (MCSF) Biomarker Activity (AID 2283083); settings: primary human HUVEC with PBMC; actives raise or lower the signal
Method in brief: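 ELISA readout of M-CSF after 24 h compound exposure in a human endothelial/PBMC co-culture. Activity, in either direction, is fitted relative to DMSO vehicle.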

Measured: AC50

Chain of E-selectin (Homo sapiens) (P16581 whole entry, looked up): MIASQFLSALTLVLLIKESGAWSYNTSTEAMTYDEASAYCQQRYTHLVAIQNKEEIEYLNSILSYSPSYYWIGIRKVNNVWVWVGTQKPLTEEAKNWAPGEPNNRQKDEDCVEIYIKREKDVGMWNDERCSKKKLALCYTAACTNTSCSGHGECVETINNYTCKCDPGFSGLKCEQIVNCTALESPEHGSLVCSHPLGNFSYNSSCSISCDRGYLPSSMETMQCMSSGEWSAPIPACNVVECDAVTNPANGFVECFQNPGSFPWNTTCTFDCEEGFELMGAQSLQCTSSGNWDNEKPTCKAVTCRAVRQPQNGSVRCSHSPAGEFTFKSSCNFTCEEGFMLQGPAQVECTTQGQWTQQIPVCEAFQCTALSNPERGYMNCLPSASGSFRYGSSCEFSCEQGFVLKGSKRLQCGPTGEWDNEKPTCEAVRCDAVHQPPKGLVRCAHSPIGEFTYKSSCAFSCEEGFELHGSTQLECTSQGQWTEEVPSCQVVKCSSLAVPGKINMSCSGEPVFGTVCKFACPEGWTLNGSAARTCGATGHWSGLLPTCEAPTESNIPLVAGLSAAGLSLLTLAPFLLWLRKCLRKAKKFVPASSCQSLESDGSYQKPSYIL
Chain of Tumor necrosis factor (Homo sapiens) (P01375 whole entry, looked up): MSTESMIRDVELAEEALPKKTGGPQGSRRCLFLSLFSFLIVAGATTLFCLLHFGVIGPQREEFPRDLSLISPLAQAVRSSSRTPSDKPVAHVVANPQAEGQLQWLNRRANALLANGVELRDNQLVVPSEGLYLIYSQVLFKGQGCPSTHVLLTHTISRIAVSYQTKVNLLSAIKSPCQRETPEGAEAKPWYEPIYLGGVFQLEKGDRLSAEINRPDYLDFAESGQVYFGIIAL

CCCCCCCC[Si](OCC)(OCC)OCC
active: [4] 27.6 µM | [15] 30.1 µM | CD38, CD38 (gene 952) 20 µM | CD69, CD69 (gene 969) 25.4 µM
not listed: [18]
inactive: all other assays above

Oc1ccccc1
not listed: [11]
inactive: all other assays above

Cc1cc(F)ccc1-c1cc(N2CC[C@@H](O)[C@H]2CO)ncc1N(C)C(=O)C(C)(C)c1cc(C(F)(F)F)cc(C(F)(F)F)c1
active: [1] 12.4 µM | [2] 25.1 µM | [3] 14.9 µM | [4] 12.3 µM | [5] 12.7 µM | CD40, CD40 (gene 958) [6] 8.65 µM | [7] 11.3 µM | [8] 10.8 µM | [9] 11.3 µM | [10] 9.95 µM | [11] 10.8 µM | [13] 12.9 µM | [14] 10.7 µM | [15] 11.2 µM | CD38, CD38 (gene 952) 10.2 µM | CD40, CD40 (gene 958) [16] 9.9 µM | CD69, CD69 (gene 969) 10.5 µM | [17] 10.3 µM
inactive: [12]

CCO[Si](CCCNC(N)=O)(OCC)OCC
not listed: [11] | CD38, CD38 (gene 952) | [18]
inactive: all other assays above

O=C(Nc1ccc(Cl)cc1)Nc1ccc(Cl)c(Cl)c1
inactive: [1] | [2] | [3] | [5]
active: [4] 1.49 µM | CD40, CD40 (gene 958) [6] 2.42 µM | [7] 2.15 µM | [8] 1.74 µM | [9] 2.03 µM | [10] 3.86 µM | [12] 1.9 µM | [13] 2.26 µM | [14] 3.23 µM | [15] 3.92 µM | CD38, CD38 (gene 952) 2.11 µM | CD40, CD40 (gene 958) [16] 3.04 µM | CD69, CD69 (gene 969) 1.91 µM | [17] 3.32 µM

CN(C)c1ccc(C(=C2C=CC(=[N+](C)C)C=C2)c2ccc(N(C)C)cc2)cc1
active: [1] 1.29 µM | [2] 0.595 µM | [3] 3.97 µM | [4] 1.33 µM | [5] 2.85 µM | CD40, CD40 (gene 958) [6] 0.438 µM | [7] 0.355 µM | [8] 1.26 µM | [9] 7.67 µM | [10] 0.147 µM | [12] 1.13 µM | [18] 476 nM | [13] 0.662 µM | [14] 1.46 µM | [15] 2.51 µM | CD38, CD38 (gene 952) 1.01 µM | CD40, CD40 (gene 958) [16] 0.534 µM | CD69, CD69 (gene 969) 0.582 µM | [17] 0.325 µM

From PubChem BioAssay (EPA / NIEHS)
